Experimental data reported in PubChem BioAssay (NCI).
This is part of a sample that, as a whole, favours compounds with a hit. Of some 83,000 tested, about 20% had one in any assay.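 Testing used 96-well plates and a 48-hour single-concentration exposure. Example: -40 means 40% of the starting cells died.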 Values without a mark were called inactive. Active and inactive are the calls of the source. The calls were made as follows: active = growth percent below 10; inactive = the rest.

Tests used:
Experiment in all cases: NCI-60 one-dose screen, 48 h (100 = growth as untreated, 0 = no growth, -100 = all killed)
Conditions in all cases: 10 µM unless noted
HCT-15 colon = tested on: HCT-15 colon
HT29 colon = tested on: HT29 colon
SNB-75 CNS = tested on: SNB-75 CNS
SNB-19 CNS = tested on: SNB-19 CNS
U251 CNS = tested on: U251 CNS
PC-3 prostate = tested on: PC-3 prostate
UACC-62 melanoma = tested on: UACC-62 melanoma
SK-MEL-28 melanoma = tested on: SK-MEL-28 melanoma
SK-MEL-2 melanoma = tested on: SK-MEL-2 melanoma
SN12C renal = tested on: SN12C renal
UO-31 renal = tested on: UO-31 renal
TK-10 renal = tested on: TK-10 renal
ACHN renal = tested on: ACHN renal
CAKI-1 renal = tested on: CAKI-1 renal
A498 renal = tested on: A498 renal
CCRF-CEM leukemia = tested on: CCRF-CEM leukemia
MOLT-4 leukemia = tested on: MOLT-4 leukemia
LOX IMVI melanoma = tested on: LOX IMVI melanoma
EKVX NSCLC = tested on: EKVX NSCLC

| SMILES | growth (HCT-15 colon) | growth (HT29 colon) | growth (SNB-75 CNS) | growth (SNB-19 CNS) | growth (U251 CNS) | growth (PC-3 prostate) | growth (UACC-62 melanoma) | growth (SK-MEL-28 melanoma) | growth (SK-MEL-2 melanoma) | growth (SN12C renal) | growth (UO-31 renal) | growth (TK-10 renal) | growth (ACHN renal) | growth (CAKI-1 renal) | growth (A498 renal) | growth (CCRF-CEM leukemia) | growth (MOLT-4 leukemia) | growth (LOX IMVI melanoma) | growth (EKVX NSCLC) |
| --- | --- | --- | --- | --- | --- | --- | --- | --- | --- | --- | --- | --- | --- | --- | --- | --- | --- | --- | --- |
| Cc1cc(N2CCN(c3ccnc4cc(Cl)ccc34)CC2)nc(NC2CCCCC2)n1 | 3.54% (active) | 6.72% (active) | 58.2% | 56.6% | 30.7% | 22.2% | -48.7% (active) | 23.9% | 33.1% | 47.2% | 6.25% (active) | 48.8% | 40.6% | 37.7% | -2.63% (active) | 1.71% (active) | -14.9% (active) | – | – |
| CC(C)n1c(/C=C/[C@@H](O)C[C@@H](O)CC(=O)O)c(-c2ccc(F)cc2)c2ccccc21 | 50.6% | 75.9% | 29.9% | 55.7% | 15.9% | 26.5% | 16.3% | 72.9% | – | 36.4% | 44.7% | 88.7% | 10.3% | -42.9% (active) | -21.3% (active) | 59.8% | 60.8% | 5.69% (active) | 52.7% |
| COC(=O)c1ccc(Cn2cnc3c(N)ncnc32)cc1 | 99.8% | 98.6% | 86.7% | 104% | 111% | 111% | 102% | 104% | 90.8% | 102% | 89.9% | 86.3% | 101% | 103% | 104% | 102% | 93.2% | – | 102% |
| CS(=O)(=O)c1ccc(-n2nc(-c3ccc(Br)cc3)c3ccccc3c2=O)cc1 | 93.4% | 101% | 70.5% | 92.5% | 97.1% | 89.3% | 97% | 113% | 107% | 102% | 67.9% | 105% | 95.9% | 98.7% | 81.3% | 97.1% | 94% | – | – |
| CCNC(=O)Oc1ccc(/C(=C(\C)c2ccc(Cl)cc2)c2ccc(OCCN3CCCCC3)cc2)cc1 | 2.75% (active) | 0.431% (active) | 61.7% | 64.5% | 32.9% | 28.7% | -45.7% (active) | -30.4% (active) | – | 64.8% | 39.3% | 83.7% | 79.9% | – | 83.6% | 22.4% | 10.7% | 10.6% | 57.4% |
| CC1=C/C(=C(\c2ccc(N(C)C)cc2)c2ccc([N+](C)(C)C)cc2)C=CC1=[N+](C)C | 95.7% | 36.5% | 80.5% | 77% | 25.7% | 72.9% | 97.6% | 72.3% | – | 50.9% | 96.1% | 90% | 78.1% | 99.2% | 81.9% | 85.8% | 106% | 69.1% | 54.8% |
| COc1cc(-c2nc3ccccc3[nH]2)ccc1OCc1nnc(-c2ccc(CC(C)C)cc2)o1 | 76.5% | 75.2% | 94.3% | 91.8% | 69.5% | 86% | 92.7% | 93.5% | 101% | 89.9% | 64.9% | 115% | 101% | 96.3% | 64% | 84.9% | 78.8% | 103% | – |
| COc1ccc(-c2cc(-c3ccc(Nc4ccnc5cc(Cl)ccc45)cc3)nc(N3CCOCC3)n2)cc1 | 20.7% | 8.19% (active) | -14.8% (active) | 28.2% | -37.7% (active) | 46.9% | 14.9% | 5.53% (active) | – | 49.2% | 87.8% | 9.38% (active) | 80.7% | – | 86.6% | 3.53% (active) | 23.9% | -58.6% (active) | 90.4% |
| O=c1ccccc(-c2ccc(Br)cc2)c1O | 26.3% | 21.9% | 31.4% | 13% | 9.54% (active) | 29.5% | -49.3% (active) | 23.2% | 12% | 6.62% (active) | -10.6% (active) | 21.5% | 6.35% (active) | – | 31.7% | 3.29% (active) | 5.09% (active) | – | 6.92% (active) |
